Here are results for 16 compounds from ChEMBL document CHEMBL2218924, “A broad activity screen in support of a chemogenomic map for kinase signalling research and drug discovery” (Biochem J, 2013).

Experiment [1] has as its target Serine/threonine-protein kinase PLK3 (Homo sapiens) (UniProt Q9H4B4). Particulars: at 1 µM; call rule not given here.
Experiment [2] shares this target. The following applies: at 10 µM.
Experiment [3] addresses T1, cAMP-dependent protein kinase catalytic subunit PRKX (Homo sapiens) (UniProt P51817).
T1 sequence (whole entry): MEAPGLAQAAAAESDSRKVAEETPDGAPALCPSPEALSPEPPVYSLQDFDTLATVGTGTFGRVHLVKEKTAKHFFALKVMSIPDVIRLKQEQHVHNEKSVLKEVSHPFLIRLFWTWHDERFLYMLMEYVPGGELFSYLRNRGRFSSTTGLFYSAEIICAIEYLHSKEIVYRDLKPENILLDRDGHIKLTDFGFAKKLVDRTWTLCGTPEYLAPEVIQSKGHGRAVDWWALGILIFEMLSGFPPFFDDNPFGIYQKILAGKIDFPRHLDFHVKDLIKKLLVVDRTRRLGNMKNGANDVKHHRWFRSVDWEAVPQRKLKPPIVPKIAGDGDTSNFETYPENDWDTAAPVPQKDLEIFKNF
The following applies: at 1 µM.

For experiment [4], the target named is T1, cAMP-dependent protein kinase catalytic subunit PRKX (Homo sapiens). The following applies: at 10 µM.
Experiment [5] concerns the target Protein-tyrosine kinase 2-beta (Homo sapiens) (UniProt Q14289). Particulars: at 1 µM.
Experiment [6] shares this target. The following applies: at 10 µM.
Experiment [7] concerns the target Receptor-interacting serine/threonine-protein kinase 2 (Homo sapiens) (UniProt O43353). Particulars: at 1 µM.
For experiment [8] the target is unchanged. The following applies: at 10 µM.
Experiment [9] has as its target Rho-associated protein kinase 1 (Homo sapiens) (UniProt Q13464). The following applies: at 1 µM.
The target is the same in experiment [10]. The following applies: at 10 µM.

Sequence of Serine/threonine-protein kinase PLK3 (Homo sapiens) (Q9H4B4 whole entry, looked up): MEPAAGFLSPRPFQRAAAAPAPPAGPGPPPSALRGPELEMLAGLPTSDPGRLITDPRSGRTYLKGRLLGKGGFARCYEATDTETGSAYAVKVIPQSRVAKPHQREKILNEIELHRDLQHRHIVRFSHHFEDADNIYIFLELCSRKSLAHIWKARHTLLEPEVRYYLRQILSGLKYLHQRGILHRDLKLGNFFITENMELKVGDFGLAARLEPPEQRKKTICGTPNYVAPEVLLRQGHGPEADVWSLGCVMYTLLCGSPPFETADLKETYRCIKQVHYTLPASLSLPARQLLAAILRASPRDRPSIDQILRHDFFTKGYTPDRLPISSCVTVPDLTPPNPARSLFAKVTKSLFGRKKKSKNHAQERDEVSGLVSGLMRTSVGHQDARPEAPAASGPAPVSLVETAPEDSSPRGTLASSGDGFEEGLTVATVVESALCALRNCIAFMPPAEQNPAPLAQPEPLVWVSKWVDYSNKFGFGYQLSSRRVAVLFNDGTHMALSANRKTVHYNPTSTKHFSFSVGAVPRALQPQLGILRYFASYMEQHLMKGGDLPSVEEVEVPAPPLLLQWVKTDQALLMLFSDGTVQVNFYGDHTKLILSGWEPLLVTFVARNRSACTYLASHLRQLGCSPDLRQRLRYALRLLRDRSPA
Sequence of Protein-tyrosine kinase 2-beta (Homo sapiens) (Q14289 whole entry, looked up): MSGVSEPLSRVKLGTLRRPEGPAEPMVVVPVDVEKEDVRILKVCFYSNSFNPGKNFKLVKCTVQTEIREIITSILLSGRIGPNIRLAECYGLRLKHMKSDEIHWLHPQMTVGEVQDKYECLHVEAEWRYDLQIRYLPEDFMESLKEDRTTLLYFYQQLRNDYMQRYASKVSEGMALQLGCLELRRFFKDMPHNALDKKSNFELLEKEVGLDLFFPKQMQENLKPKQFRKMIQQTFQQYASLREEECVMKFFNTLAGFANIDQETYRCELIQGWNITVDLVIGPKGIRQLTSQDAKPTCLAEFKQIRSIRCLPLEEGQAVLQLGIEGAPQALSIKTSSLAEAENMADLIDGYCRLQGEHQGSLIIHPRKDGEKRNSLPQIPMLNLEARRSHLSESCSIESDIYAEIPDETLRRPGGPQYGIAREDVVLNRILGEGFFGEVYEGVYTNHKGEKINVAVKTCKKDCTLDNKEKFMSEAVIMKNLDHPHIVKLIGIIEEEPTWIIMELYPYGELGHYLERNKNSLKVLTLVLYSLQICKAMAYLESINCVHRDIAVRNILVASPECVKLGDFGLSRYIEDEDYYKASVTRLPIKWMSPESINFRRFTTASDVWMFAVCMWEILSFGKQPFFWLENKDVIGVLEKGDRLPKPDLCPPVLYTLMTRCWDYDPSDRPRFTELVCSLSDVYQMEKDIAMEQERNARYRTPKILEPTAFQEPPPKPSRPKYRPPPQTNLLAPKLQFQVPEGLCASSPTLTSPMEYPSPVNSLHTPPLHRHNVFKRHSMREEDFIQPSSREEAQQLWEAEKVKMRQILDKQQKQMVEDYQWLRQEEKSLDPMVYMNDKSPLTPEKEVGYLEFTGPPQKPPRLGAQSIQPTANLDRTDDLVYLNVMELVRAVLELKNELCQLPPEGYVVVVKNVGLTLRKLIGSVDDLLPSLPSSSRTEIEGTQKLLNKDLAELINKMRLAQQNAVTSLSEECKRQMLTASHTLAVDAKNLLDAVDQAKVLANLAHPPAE
Sequence of Receptor-interacting serine/threonine-protein kinase 2 (Homo sapiens) (O43353 whole entry): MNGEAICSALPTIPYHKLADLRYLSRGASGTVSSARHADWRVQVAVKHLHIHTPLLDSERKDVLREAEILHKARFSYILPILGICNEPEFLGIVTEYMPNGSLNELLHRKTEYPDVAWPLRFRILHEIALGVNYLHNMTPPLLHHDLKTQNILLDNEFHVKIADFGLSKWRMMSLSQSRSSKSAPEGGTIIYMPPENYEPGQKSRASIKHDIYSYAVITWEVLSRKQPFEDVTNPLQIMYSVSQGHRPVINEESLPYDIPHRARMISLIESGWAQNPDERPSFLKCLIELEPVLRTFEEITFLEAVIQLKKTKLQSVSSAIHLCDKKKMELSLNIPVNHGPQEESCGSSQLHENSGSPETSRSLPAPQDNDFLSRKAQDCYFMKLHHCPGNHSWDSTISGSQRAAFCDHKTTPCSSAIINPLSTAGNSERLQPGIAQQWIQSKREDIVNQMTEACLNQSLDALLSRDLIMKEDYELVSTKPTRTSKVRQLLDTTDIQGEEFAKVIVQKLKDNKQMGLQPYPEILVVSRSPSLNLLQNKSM
Sequence of Rho-associated protein kinase 1 (Homo sapiens) (Q13464 2-1354 limits assumed): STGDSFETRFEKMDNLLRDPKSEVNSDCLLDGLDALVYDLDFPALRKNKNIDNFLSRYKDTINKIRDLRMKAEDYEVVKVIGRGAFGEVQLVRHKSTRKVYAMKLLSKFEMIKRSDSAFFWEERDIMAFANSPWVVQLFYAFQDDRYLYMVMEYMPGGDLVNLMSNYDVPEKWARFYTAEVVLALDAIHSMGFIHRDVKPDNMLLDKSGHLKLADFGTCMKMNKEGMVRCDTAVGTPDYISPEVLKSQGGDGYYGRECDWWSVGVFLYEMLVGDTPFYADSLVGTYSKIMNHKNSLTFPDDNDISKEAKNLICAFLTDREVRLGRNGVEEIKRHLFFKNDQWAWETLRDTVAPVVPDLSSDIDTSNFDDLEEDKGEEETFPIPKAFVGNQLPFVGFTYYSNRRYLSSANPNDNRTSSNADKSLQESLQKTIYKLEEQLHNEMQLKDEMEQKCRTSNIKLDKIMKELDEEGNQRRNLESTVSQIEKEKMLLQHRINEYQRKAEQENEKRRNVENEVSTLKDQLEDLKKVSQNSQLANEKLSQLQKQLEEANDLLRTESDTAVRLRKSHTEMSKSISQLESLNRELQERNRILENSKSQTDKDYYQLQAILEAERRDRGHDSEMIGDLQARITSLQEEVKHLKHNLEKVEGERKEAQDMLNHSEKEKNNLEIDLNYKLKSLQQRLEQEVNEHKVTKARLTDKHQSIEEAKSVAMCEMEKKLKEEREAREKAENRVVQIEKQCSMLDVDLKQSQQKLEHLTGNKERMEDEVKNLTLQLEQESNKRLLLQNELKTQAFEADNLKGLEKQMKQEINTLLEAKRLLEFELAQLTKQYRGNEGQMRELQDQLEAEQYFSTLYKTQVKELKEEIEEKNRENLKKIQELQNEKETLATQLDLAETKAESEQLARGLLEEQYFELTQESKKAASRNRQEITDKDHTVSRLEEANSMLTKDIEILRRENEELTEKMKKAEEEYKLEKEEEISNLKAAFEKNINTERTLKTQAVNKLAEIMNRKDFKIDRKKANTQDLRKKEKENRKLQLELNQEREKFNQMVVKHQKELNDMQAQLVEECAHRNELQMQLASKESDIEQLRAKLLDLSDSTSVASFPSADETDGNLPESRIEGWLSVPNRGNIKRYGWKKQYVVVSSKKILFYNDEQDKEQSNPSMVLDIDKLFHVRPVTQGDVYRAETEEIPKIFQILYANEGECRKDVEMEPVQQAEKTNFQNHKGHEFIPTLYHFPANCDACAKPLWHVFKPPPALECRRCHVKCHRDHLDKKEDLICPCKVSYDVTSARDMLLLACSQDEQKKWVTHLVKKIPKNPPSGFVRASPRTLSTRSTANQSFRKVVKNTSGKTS

On to `O=c1cc(-c2cccc3c2Sc2ccccc2S3)oc(N2CCOCC2)c1`, for which the residual activity in experiment [1] was 107% (inactive); in experiment [2], 95%; in [3] it was 95%; in experiment [4], 72%; in experiment [5], 91%; in [6] it was 112%. Moreover, the residual activity in [7] was determined as 94%; in experiment [8], 96%; in [9], 102%; in [10], 96%.

Turning to `CC(=O)O/N=C1\C(=C2\C(=O)Nc3cc(Br)ccc32)Nc2ccccc21`, the residual activity in experiment [1] was 92% (inactive); in [2], 99%; in [3], 77%; in [4] it was 93%; in [5], 79%; in experiment [6], 32%. Moreover, the residual activity was determined as 92% in experiment [7], 84% in experiment [8], 123% in experiment [9] and 119% in experiment [10].

Turning to `O=C(Nc1cccc(Nc2cc(Nc3cccc(C(F)(F)F)c3)ncn2)c1)C1CC1`, the residual activity in experiment [1] was 97% (inactive); in [2], 90%; in experiment [3] it was 102%; in [4], 100%; in experiment [5] it was 104%; in [6], 63%. Moreover, the residual activity in experiment [7] turned out to be 53%; in experiment [8] it was 41%; in experiment [9], 101%; in experiment [10] it was 99%.

`CC[n+]1c(/C=C/N(C)c2ccccc2)n(-c2ccccc2)c2ccc(-c3nc4ccccc4s3)cc21`: the residual activity in experiment [1] was 99% (inactive); in [2] it was 103%; in [3], 108%; in experiment [4], 63%; in [5], 139%; in experiment [6], 83%. In addition, the residual activity in experiment [7] is 93%; in experiment [8], 88%; in experiment [9], 110%; in experiment [10], 102%.

For `Cn1cc(/C=C2\C(=O)Nc3ccc(S(N)(=O)=O)cc32)c2ccccc21`, the residual activity in experiment [1] is 100% (inactive); in [2], 99%; in [3], 88%; in [4], 59%; in experiment [5], 22%; in experiment [6], 5%. The residual activity in experiment [7] came to 52%; in experiment [8], 51%; in [9], 92%; in experiment [10] it was 87%.

On to `Cc1cncc2cccc(S(=O)(=O)N3CCCN(C(=O)CN)C[C@H]3C)c12`, for which the residual activity was 98% (inactive) in [1]; 92% in [2]; 57% in [3]; 13% in experiment [4]; 122% in experiment [5]; 55% in [6]. Besides, the residual activity turned out to be 95% in experiment [7], 76% in [8], 34% in experiment [9] and 14% in experiment [10].

On to `COc1ccc(OC)c2c(=S)c3ccccc3[nH]c12`, for which the residual activity was 99% (inactive) in experiment [1]; 95% in experiment [2]; 83% in experiment [3]; 83% in experiment [4]; 79% in experiment [5]; 105% in experiment [6]. The residual activity worked out at 85% in experiment [7], 80% in experiment [8], 122% in experiment [9] and 102% in experiment [10].

`CCC(=O)Nc1ccc2ncnc(Nc3cccc(Br)c3)c2c1`: the residual activity in experiment [1] is 89% (inactive); in experiment [2], 86%; in [3], 89%; in experiment [4], 94%; in [5], 126%; in experiment [6], 95%. In addition, the residual activity in [7] was found to be 50%; in experiment [8], 32%; in experiment [9], 115%; in experiment [10], 120%.

With `Cc1ccc(NC2=CC(=O)c3sc(C)nc3C2=O)cc1`, the residual activity in [1] is 97% (inactive); in experiment [2] it was 91%; in experiment [3], 102%; in [4] it was 97%; in [5], 108%; in experiment [6] it was 102%. In addition, the residual activity came out at 81% in experiment [7], 89% in experiment [8], 117% in experiment [9] and 102% in experiment [10].

As for `N#CCCc1ccc2c(c1)-c1[nH]c3ccc([N+](=O)[O-])cc3c1CC(=O)N2`, the residual activity in [1] was 100% (inactive); in experiment [2], 82%; in experiment [3], 72%; in experiment [4], 25%; in experiment [5] it was 19%; in experiment [6], 9%. The residual activity in [7] was determined as 18%; in [8] it was 10%; in [9] it was 52%; in experiment [10], 24%.

In the case of `COc1cc2ncnc(N3CCN(C(=O)Nc4ccc(Oc5ccccc5)cc4)CC3)c2cc1OC`, the residual activity in experiment [1] is 90% (inactive); in experiment [2] it was 92%; in [3], 77%; in experiment [4], 113%; in experiment [5], 122%; in experiment [6] it was 104%. The residual activity was 84% in experiment [7], 70% in [8] and 124% in experiment [9].

With `Ic1cccc(CSc2nnc(-c3ccncc3)o2)c1`, the residual activity is 87% (inactive) in [1]; 94% in [2]; 57% in experiment [3]; 71% in [4]; 103% in [5]; 101% in experiment [6]. Further, the residual activity in experiment [7] was 82%; in experiment [8], 78%; in experiment [9], 113%; in [10], 98%.

As for `Oc1ccc(Nc2nc(-c3ccc(Cl)cc3)cs2)cc1`, the residual activity in experiment [1] is 100% (inactive); in [2], 94%; in [3], 78%; in experiment [4], 118%; in [5] it was 109%; in [6] it was 106%. For the same compound, the residual activity in experiment [7] turned out to be 107%; in [8], 89%; in experiment [9], 122%; in experiment [10] it was 121%.

Regarding `Nc1ccc2ncnc(NCCc3ccc(Oc4ccccc4)cc3)c2c1`, the residual activity was 102% (inactive) in experiment [1]; 96% in experiment [2]; 109% in experiment [3]; 58% in experiment [4]; 88% in experiment [5]; 72% in experiment [6]. The residual activity in experiment [7] amounted to 102%; in experiment [8] it was 88%; in [9] it was 106%; in experiment [10], 100%.

Consider `COc1cc2ncnc(Nc3ccc(Oc4ccccc4)cc3)c2cc1OC`, for which the residual activity in experiment [1] is 87% (inactive); in [2], 95%; in experiment [3], 92%; in [4] it was 132%; in [5] it was 96%; in experiment [6], 69%. The residual activity in experiment [7] was determined as 28%; in [8] it was 19%; in [9], 115%; in experiment [10], 126%.

Turning to `COc1ccc(C(=O)Nc2sc3c(c2C(N)=O)CCCC3)cc1OC`, the residual activity was 90% (inactive) in [1]; 91% in experiment [2]; 80% in [3]; 95% in experiment [4]; 121% in experiment [5]; 89% in [6]. Moreover, the residual activity in experiment [7] was 79%; in experiment [8], 71%; in experiment [9], 101%; in experiment [10], 119%.

What is called residual activity is the signal under treatment as a percentage of the control signal.
